In PubChem BioAssay (Tox21):
Results filed as inconclusive are left out. Active and inactive are the calls of the source. The call rests on the fitted dose curve.

Experiment: cAMP Responsive Elements (CRE) small molecule agonists, cell-based qHTS assay (AID 1963590)
Conditions: CRE-bla HEK293T, beta-lactamase FRET ratio, 3 h; series mostly up to 92.4 µM; activation: at the top concentration
Text: U.S. Tox21 Program National Center for Advancing Translational Sciences [NCATS] Division of Preclinical Innovation [DPI] U.S. Environmental Protection Agency [EPA] National Institutes of Environmental Health Sciences [NIEHS] National Toxicology Program [NTP] U.S. Food and Drug Administration [FDA] Tox21 Assay Overview: CREB (cyclic-AMP Responsive Element Binding Protein) is a cellular transcription factor. It binds to certain DNA sequences called cAMP Responsive Elements (CRE) and regulates the transcription of the genes. […] This cell line can be used to find agonists/antagonists of the cyclic AMP signaling pathway. The activation of the report gene under culture conditions can be detected by fluorescence intensity. This cell line has been used to screen the Tox21 10K compound library to identify agonists that induce oxidative stress.
Tox21 Assay Protocol Summary: CRE-bla Hek 293T cells were suspended in assay medium (DMEM containing 10% dialyzed FBS, 0.1 mM NEAA, 1 mM sodium pyruvate and 25 mM HEPES) and dispensed at 2,000 cells/5 uL /well into 1536-well black wall/clear bottom plates using a Multidrop Combi (ThermoFisher Scientific, Waltham, MA) dispenser. After the assay plates were incubated at 37 C/5% CO2 for 18 hrs, 23 nL of compounds dissolved in DMSO, positive controls or DMSO only was transferred to the assay plate by a pintool workstation (Kalypsys, San Diego, CA). After the plates were incubated at 37 C/5% CO2 for 3 hrs, 1 uL of LiveBLAzer B/G FRET substrate (Invitrogen, Carlsbad, CA) was added to each well using Bioraptr Flying Reagent Dispenser (FRD, Aurora Discovery, San Diego, CA). The plates were incubated at room temperature for 2 h.
On the % scale 0 is the no-effect control and ±100 the full control effect.

**Q.** With `C=CCOC(=O)CCCCCCCC` as the compound, how does the “activation” value read?
**A.** The value was 1.06% (inactive).

**Q.** Which “activation” value does the source give for `O=C1NCCN1CCO` here?
**A.** Its value is -0.0136% (inactive).

**Q.** With `CC(C)CCCCCOC(=O)CS` as the compound, how does the “activation” value read?
**A.** Its value is 0.139% (inactive).

**Q.** Which “activation” value does the source give for `O=C1NC(=O)[C@@]2(CCOc3ccc(F)cc32)N1` here?
**A.** Its value is 0.277% [at 42.5 µM] (inactive).

**Q.** With `CC(C)CCCCCCCCCCCCCCC(=O)O` as the compound, how does the “activation” value read?
**A.** The value was -0.675% (inactive).

**Q.** With `CCCC(C)CO` (stereo not given) as the compound, how does the “activation” value read?
**A.** The value was -0.737% (inactive).

**Q.** Which Potency does the source give for `C=C1C[C@]23C[C@@]1(O)CC[C@H]2[C@@]12C=C[C@H](O)[C@@](C)(C(=O)O1)[C@H]2[C@@H]3C(=O)O` here?
**A.** The Potency was “inactive”.

**Q.** With `BrC1CCC(Br)C(Br)CCC(Br)C(Br)CCC1Br` (stereo not given) as the compound, how does the “activation” value read?
**A.** Its value is -0.77% (inactive).

**Q.** Which “activation” value does the source give for `Cn1cnc([N+](=O)[O-])c1Sc1ncnc2nc[nH]c12` here?
**A.** Its value is -0.851% [at 42.5 µM] (inactive).

**Q.** With `CC(=O)CC(C)(C)C1CCCCC1` as the compound, how does the “activation” value read?
**A.** The value was -0.534% (inactive).

**Q.** Which Potency does the source give for `OCC(CO)(CO)CO` here?
**A.** Its Potency is “inactive”.

**Q.** With `CC(=O)CC(=O)Nc1ccccc1` as the compound, how does the Potency read?
**A.** Its Potency is “inactive”.

**Q.** With `NC(=O)NNc1ccccc1` as the compound, how does the Potency read?
**A.** The Potency was “inactive”.

**Q.** For `NC(=S)N/N=C/c1cccnc1`, which “activation” value is on record?
**A.** The value was -3.21% [at 42.5 µM] (inactive).

**Q.** Which “activation” value does the source give for `CCC(OCCCOC)OC(C)=O` (stereo not given) here?
**A.** The value was 0.568% (inactive).

**Q.** Which “activation” value does the source give for `CCOC(=O)O[C@]1(C(=O)OCCl)CC[C@H]2[C@@H]3CCC4=CC(=O)C=C[C@]4(C)[C@H]3[C@@H](O)C[C@@]21C` here?
**A.** The value was 0.0837% [at 42.5 µM] (inactive).

**Q.** With `O=C(Oc1ccccc1)c1ccc(O)cc1` as the compound, how does the Potency read?
**A.** Its Potency is “inactive”.

**Q.** With `CC(O)CNCC(C)O` (stereo not given) as the compound, how does the Potency read?
**A.** Its Potency is “inactive”.

**Q.** With `CC(C)OC(=O)C(C)(C)Oc1ccc(C(=O)c2ccc(Cl)cc2)cc1` as the compound, how does the Potency read?
**A.** The Potency was “inactive”.

**Q.** For `Cc1ccc2ccccc2c1[N+](=O)[O-]`, which “activation” value is on record?
**A.** The value was 0.739% (inactive).

**Q.** Which “activation” value does the source give for `CC(=O)NC(Cc1ccccc1)C(=O)O` (stereo not given) here?
**A.** The value was 0.82% [at 42.5 µM] (inactive).

**Q.** Which “activation” value does the source give for `Cc1cc(C)c(C(=O)O)c(C)c1` here?
**A.** Its value is -1.28% (inactive).

**Q.** With `C1CN(CCOCCN2CCOCC2)CCO1` as the compound, how does the “activation” value read?
**A.** The value was 0.0066% (inactive).

**Q.** Which Potency does the source give for `Cc1ccc(C(C)(C)C)cc1` here?
**A.** The Potency was “inactive”.

**Q.** Which “activation” value does the source give for `CCCCCCc1ccc(-c2ccc(C#N)cc2)cc1` here?
**A.** The value was 3.63% (inactive).

**Q.** For `CN(C)C(=S)SC(=S)N(C)C`, which Potency is on record?
**A.** Its Potency is “inactive”.

**Q.** For `ON=C1CCCCC1`, which Potency is on record?
**A.** Its Potency is “inactive”.

**Q.** Which “activation” value does the source give for `COC(=O)c1cc(Cl)ccc1NS(=O)(=O)C(F)(F)F` here?
**A.** Its value is -0.716% [at 42.5 µM] (inactive).

**Q.** Which “activation” value does the source give for `CCCCC/C=C/C=C/C=O` here?
**A.** Its value is -0.179% (inactive).

**Q.** Which Potency does the source give for `CC(C)(c1ccccc1)c1ccc(Nc2ccc(C(C)(C)c3ccccc3)cc2)cc1` here?
**A.** Its Potency is “inactive”.

**Q.** Which “activation” value does the source give for `NC(=O)NS(=O)(=O)c1ccc(Cl)cc1` here?
**A.** Its value is -0.0076% [at 42.5 µM] (inactive).

**Q.** With `COC(C)(C)CCO` as the compound, how does the “activation” value read?
**A.** Its value is 1.9% (inactive).

**Q.** For `C1=Cc2ccccc2C1`, which “activation” value is on record?
**A.** Its value is -0.105% (inactive).

**Q.** For `CC(=O)c1sc(C)nc1C`, which “activation” value is on record?
**A.** Its value is -1.46% (inactive).

**Q.** Which “activation” value does the source give for `Nc1ccc(NCCO)c([N+](=O)[O-])c1` here?
**A.** Its value is 0.837% (inactive).

**Q.** With `C#CC(O)CCC` (stereo not given) as the compound, how does the “activation” value read?
**A.** Its value is -1.44% (inactive).

**Q.** For `Cc1cccc2c1ccc1ccccc12`, which “activation” value is on record?
**A.** The value was 3.79% (inactive).

**Q.** For `CCCSSCCC`, which “activation” value is on record?
**A.** The value was -0.485% (inactive).

**Q.** Which “activation” value does the source give for `O=C1C=CC(=O)O1` here?
**A.** Its value is -0.384% (inactive).

**Q.** For `COC(=O)c1cc(S(N)(=O)=O)ccc1OC`, which “activation” value is on record?
**A.** The value was 0.143% [at 42.5 µM] (inactive).
